# Results taken from PubChem BioAssay (EPA / NIEHS).
# Activity calls are given as the source filed them. How the source made its calls, unless noted: active means hit-call score of the fitted dose curve at least 0.9, where 1 is the maximum; inconclusive means response in the unintended direction; inactive means score below 0.9.
# Test: CEETOX_H295R_MTT_cell_viability: Viability Assessment in the CeeTox HT-H295R MTT Assay (AID 2283718; active means hit-call score of the fitted dose curve at least 0.9, where 1 is the maximum; inactive means score below 0.9;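 on AC50: curve fitted both ways so AC50 may mark viability loss or gain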)
# Outline: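 MTT reduction (0.5 mg/ml, 4 h at 37 C; absorbance at 570 and 650 nm) gave viability as background-corrected percent change versus controls. H295R cells had 48 h forskolin (10 uM) prestimulation, then 48 h chemical exposure at 0.1% DMSO.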
Structure (SMILES),outcome,AC50
CCC(C)(C)C(=O)OC1=C(c2ccc(Cl)cc2Cl)C(=O)OC12CCCCC2,inactive,–
COP(=S)(OC)Oc1ccc([N+](=O)[O-])cc1,inactive,–
O=C(O)COc1ccc(Cl)cc1Cl,inactive,–
CCN(CC)C(=O)SCc1ccc(Cl)cc1,inactive,–
CC[C@H](C)[C@H]1O[C@]2(C=C[C@@H]1C)C[C@@H]1C[C@@H](C/C=C(\C)[C@@H](O[C@H]3C[C@H](OC)[C@@H](O[C@H]4C[C@H](OC)[C@@H](O)[C@H](C)O4)[C@H](C)O3)[C@@H](C)/C=C/C=C3\CO[C@@H]4[C@H](O)C(C)=C[C@@H](C(=O)O1)[C@]34O)O2 (tested in a mixture with another compound),inactive,–
CNC(=O)CSP(=S)(OC)OC,inactive,–
CCc1ccc(C(=O)NN(C(=O)c2cc(C)cc(C)c2)C(C)(C)C)cc1,inactive,–
CNC(=O)/C=C(\C)OP(=O)(OC)OC,inactive,–
CC1(C)C(C=C(Cl)Cl)C1C(=O)OC(C#N)c1ccc(F)c(Oc2ccccc2)c1 (stereo not drawn),inactive,–
N#Cc1c(Cl)c(Cl)c(Cl)c(C#N)c1Cl,inactive,–
Clc1ccccc1-c1nnc(-c2ccccc2Cl)nn1,inactive,–
O=C(NC(=O)c1c(F)cccc1F)Nc1ccc(OC(F)(F)C(F)OC(F)(F)F)c(Cl)c1 (stereo not drawn),–,1.97 µM (active)
O=[N+]([O-])/N=C1\NCCN1Cc1ccc(Cl)nc1,inactive,–
CCC(C)Nc1c([N+](=O)[O-])cc(C(C)(C)C)cc1[N+](=O)[O-] (stereo not drawn),–,46.9 µM (active)
CC(C)N(C(=O)COc1nnc(C(F)(F)F)s1)c1ccc(F)cc1,inactive,–

# Test: Tanguay_ZF_120hpf_ActivityScore_legacy: (Legacy) Oregon State University Tanguay Lab 120 Hour Post-fertilization zebrafish Assay Score for Activity (AID 2283742);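 on AC50: dechorionated Tropical 5D wild-type zebrafish embryos held singly per well; static exposure from 6 hpf until 120 hpf at 28 °C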
# Outline: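 Embryos are staged, enzymatically dechorionated at 4 hpf, placed individually at 6 hpf, then held in test chemical (0.64% DMSO) at 28C until 120 hpf. Mortality and malformations are scored by brightfield, with non-mortality endpoints skipped for dead embryos.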
Structure (SMILES),outcome,AC50
N#CN,inactive,–
CCOCN(C(=O)CCl)c1c(C)cccc1CC,–,46 µM (active)
CN1CSC(=S)N(C)C1,–,0.0296 µM (active)
O=C(O)C(F)(F)C(F)(F)C(F)(F)C(F)(F)C(F)(F)C(F)(F)C(F)(F)F,inactive,–
CCC(C)(C)C(=O)OC1=C(c2ccc(Cl)cc2Cl)C(=O)OC12CCCCC2,inactive,–
O=C(O)CCCOc1ccc(Cl)cc1Cl,inactive,–
COP(=S)(OC)Oc1ccc([N+](=O)[O-])cc1,inactive,–
O=C(O)COc1ccc(Cl)cc1Cl,inactive,–
CCN(CC)C(=O)SCc1ccc(Cl)cc1,inactive,–
COP(=O)(OC)OC=C(Cl)Cl,inactive,–
CC[C@H](C)[C@H]1O[C@]2(C=C[C@@H]1C)C[C@@H]1C[C@@H](C/C=C(\C)[C@@H](O[C@H]3C[C@H](OC)[C@@H](O[C@H]4C[C@H](OC)[C@@H](O)[C@H](C)O4)[C@H](C)O3)[C@@H](C)/C=C/C=C3\CO[C@@H]4[C@H](O)C(C)=C[C@@H](C(=O)O1)[C@]34O)O2 (tested in a mixture with another compound),–,8.55 µM (active)
CNC(=O)CSP(=S)(OC)OC,inactive,–
CCc1ccc(C(=O)NN(C(=O)c2cc(C)cc(C)c2)C(C)(C)C)cc1,inactive,–
CNC(=O)/C=C(\C)OP(=O)(OC)OC,inactive,–
OCCOc1ccccc1,inactive,–
CC1(C)C(C=C(Cl)Cl)C1C(=O)OC(C#N)c1ccc(F)c(Oc2ccccc2)c1 (stereo not drawn),inactive,–
N#Cc1c(Cl)c(Cl)c(Cl)c(C#N)c1Cl,–,45 µM (active)
Clc1ccccc1-c1nnc(-c2ccccc2Cl)nn1,inactive,–
O=C(NC(=O)c1c(F)cccc1F)Nc1ccc(OC(F)(F)C(F)OC(F)(F)F)c(Cl)c1 (stereo not drawn),inactive,–
O=[N+]([O-])/N=C1\NCCN1Cc1ccc(Cl)nc1,inactive,–
Cc1[nH]c(=O)n(C(C)(C)C)c(=O)c1Cl,inactive,–
CCC(C)Nc1c([N+](=O)[O-])cc(C(C)(C)C)cc1[N+](=O)[O-] (stereo not drawn),inactive,–
CC(C)N(C(=O)COc1nnc(C(F)(F)F)s1)c1ccc(F)cc1,inactive,–
